Among the data in PubChem BioAssay (NCI) are growth values, retold here.

Molecules are shown by their SMILES. This is part of a sample that, as a whole, favours compounds with a hit. Of some 83,000 tested, about 20% had one in any assay.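 For each line, cells grew in 96-well plates with the test compound present at a single concentration for 48 hours.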 Unmarked numbers belong to inactive results. The source made the active and inactive calls. Rule for the calls: active = growth percent below 10; inactive = the rest.

Experiment in all cases: NCI-60 one-dose screen, 48 h (100 = growth as untreated, 0 = no growth, -100 = all killed)
For test [1], the system named is RPMI-8226 leukemia. The following applies: 10 µM unless noted.
Test [2] relates to OVCAR-8 ovarian. The settings on record: 10 µM unless noted.
Test [3] concerns OVCAR-5 ovarian. The settings on record: 10 µM unless noted.
The subject of test [4] is OVCAR-4 ovarian. The following applies: 10 µM unless noted.
Test [5] concerns SK-OV-3 ovarian. The settings on record: 10 µM unless noted.
In test [6] the test system is IGROV1 ovarian. The settings on record: 10 µM unless noted.
Test [7] concerns OVCAR-3 ovarian. The settings on record: 10 µM unless noted.
The subject of test [8] is HS 578T breast. The settings on record: 10 µM.
The test system of test [9] is NCI/ADR-RES ovarian. The following applies: 10 µM unless noted.
In test [10] the test system is T-47D breast. The following applies: 10 µM unless noted.
Test [11] relates to BT-549 breast. The following applies: 10 µM unless noted.
Test [12] concerns MDA-MB-435 melanoma. The following applies: 10 µM unless noted.
Test [13] has as its system SW-620 colon. The settings on record: 10 µM unless noted.
Test [14] relates to MCF7 breast. The following applies: 10 µM unless noted.
Test [15] relates to HCC-2998 colon. The settings on record: 10 µM unless noted.
In test [16] the test system is KM12 colon. The following applies: 10 µM unless noted.
Test [17] has as its system HCT-116 colon. The following applies: 10 µM unless noted.

In the case of `Cc1cc(C)c(C#N)c(SCC(=O)c2sc3c(C#N)c(C)cc(C)[n+]3c2[O-])n1`, the growth in test [1] was 43.1%; in [2] it was 20.4%; in [3], 41.6%; in test [4] it was 66.9%; in test [5] it was 14.7%; in test [6], 9.29% (active). For the same compound, the growth in test [7] was -15.9% (active); in test [8], 21.8%; in test [9], 12%; in test [10], 38.1%; in test [11] it was 30.4%; in test [12], -59.2% (active). The growth in test [13] is 20.3%; in test [14], 13.4%; in test [15] it was 15.8%; in [16], 16.4%.

Take `O=[N+]([O-])c1cccc(N=C(Nc2cccc([N+](=O)[O-])c2)c2ccccc2)c1`: the growth in test [1] is 58.2%; in [2] it was 93.4%; in test [3] it was 99.9%; in [4] it was 84.7%; in test [5], 107%; in test [6], 84.4%. In addition, the growth is 88.2% in test [7]; 97.9% in test [8]; 75.6% in [9]; 82% in test [11]; 78.4% in [12]; 101% in test [13]. For the same compound, the growth is 68.9% in test [14], 58.1% in test [17], 93.2% in [15] and 84.2% in test [16].

On to `COc1ccc(C2CC(c3ccc(Nc4ccnc5cc(Cl)ccc45)cc3)=NN2c2ccccc2)cc1` (stereo unspecified), for which the growth was 70.5% in [1]; 95.4% in test [2]; 86.2% in test [3]; 108% in test [5]; 113% in test [6]; 111% in test [7]. Further, the growth is 105% in test [8]; 92.9% in [10]; 99.8% in test [11]; 80.3% in [12]; 96.3% in [13]; 81.9% in test [14]. The figures for the growth in [17], in [15] and in test [16] were 72.4%, 101% and 94.2%, respectively.

Take `COc1cc2c(cc1OC)C(=O)OC2`: the growth in test [1] is 367%; in test [2], 101%; in [3] it was 100%; in test [4], 108%; in test [5] it was 124%; in [7] it was 110%. In addition, the growth in test [8] was 109%; in test [9], 119%; in test [10], 98.5%; in test [11], 118%; in test [12], 103%; in test [13], 104%. Also, the growth is 105% in [14], 111% in test [17] and 118% in [15].

As to `COc1ccc(-c2cnc3ccnn3c2-c2cc(OC)c(OC)c(OC)c2)cc1`, the growth was 23.9% in test [1]; 47% in test [2]; 66.1% in test [3]; 32% in test [5]; 62.3% in test [6]; -37.9% (active) in test [7]. Besides, the growth was 16.7% in test [8]; 27.4% in [9]; 22.2% in [10]; 66.7% in test [11]; -38.5% (active) in test [12]; 16.1% in test [13]. In addition, the growth was 25.4% in [14], 27.5% in [17], 80.8% in test [15] and 16.1% in test [16].

With `COc1ccc(/C=C/C(=O)c2ccc(NC(=O)CSc3nnc(-c4ccc(Cl)cc4)n3-c3ccccc3)cc2)cc1`, the growth in test [1] was 60.4%; in test [2], 84.6%; in [3], 123%; in test [4], 99.5%; in [5], 104%; in [6] it was 103%. In addition, the growth in [7] was 102%; in test [8], 97.1%; in test [9], 93.9%; in test [11] it was 93%; in test [12] it was 94.4%; in [13] it was 110%. The growth is 70.3% in test [14], 36.4% in test [17], 103% in test [15] and 94.5% in [16].

With `COc1c(C(=O)/C=C/c2ccc(C)o2)c(O)cc2occc12`, the growth was 82.5% in test [1]; 84.8% in test [2]; 107% in [3]; 80.9% in test [4]; 88.6% in test [5]; 69.3% in test [6]. The growth in test [7] was 47.6%; in test [8] it was 65.8%; in [9], 52.2%; in test [10], 66.6%; in test [11], 67.5%; in [12], -28.3% (active). Besides, the growth was 32.1% in test [13], 52.8% in test [17], 79.4% in test [15] and 45.4% in test [16].

On to `Fc1ccc(-c2nnc(N3CCOCC3)c3ccccc23)cc1`, for which the growth in [1] was 111%; in test [2], 111%; in test [3], 108%; in [4], 112%; in test [5], 109%; in test [6], 104%. For the same compound, the growth in test [7] was 109%; in test [8], 114%; in test [9], 109%; in [10] it was 102%; in test [11], 81.4%; in test [12] it was 86.6%. The growth in test [14] was 155%; in [17], 87.9%; in test [15] it was 110%; in test [16] it was 109%.
